From PubChem BioAssay
FBW7 activator – human FBW7 E3 ligase activation, primary screen; Q969H0; AlphaScreen FBW7–phospho-cyclin E peptide binding, activator screen; normalized activity (activation), % at 26.1 µM; actives 0.13% (n = 650,000); AID 1259310; in the data active means normalized activity above about 1.9%;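 further: purified mutant Fbw7 with reduced substrate affinity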
Target sequence (Q969H0 whole entry, looked up): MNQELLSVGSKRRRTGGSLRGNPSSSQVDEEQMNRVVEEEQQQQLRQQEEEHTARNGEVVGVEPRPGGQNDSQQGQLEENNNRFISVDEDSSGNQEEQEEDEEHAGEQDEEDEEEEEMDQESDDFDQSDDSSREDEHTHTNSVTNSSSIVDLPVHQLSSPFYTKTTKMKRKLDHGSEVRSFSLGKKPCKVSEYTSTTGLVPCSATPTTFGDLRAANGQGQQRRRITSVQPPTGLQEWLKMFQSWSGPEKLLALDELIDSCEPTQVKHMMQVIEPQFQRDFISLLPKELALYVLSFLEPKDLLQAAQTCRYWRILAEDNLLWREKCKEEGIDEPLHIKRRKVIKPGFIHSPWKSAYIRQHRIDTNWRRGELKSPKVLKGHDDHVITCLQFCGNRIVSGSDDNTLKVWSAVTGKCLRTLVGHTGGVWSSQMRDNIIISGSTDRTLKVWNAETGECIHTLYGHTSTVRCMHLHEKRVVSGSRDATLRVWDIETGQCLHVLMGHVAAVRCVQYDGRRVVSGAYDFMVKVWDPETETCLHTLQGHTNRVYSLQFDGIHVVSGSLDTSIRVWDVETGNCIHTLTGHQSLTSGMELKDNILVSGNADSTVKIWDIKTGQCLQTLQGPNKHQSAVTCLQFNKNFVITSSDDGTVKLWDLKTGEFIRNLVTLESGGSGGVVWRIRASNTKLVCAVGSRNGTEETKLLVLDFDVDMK
TEAD-YAP block – TEAD-YAP interaction inhibition; HEK-TIYL cells, TEAD-Gal4/YAP UAS-luciferase luminescence; actives 1.4% (n = 640,000); AID 1259422; inhibition, % at 9.12 µM; in the data active means inhibition above about 32%;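 further: 0% = median of test compound wells and 100% = reference inhibitor wells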
MITF inh – human MITF inhibition, primary screen | O75030 | AlphaScreen MITF homodimerization, bead proximity signal | inhibition, % at 2.6 µM | actives 0.91% (n = 650,000) | AID 1259374; in the data active means inhibition above about 50%;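 further: 0% = vehicle wells with protein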
GPR151 activ – human GPR151 activation | Q8TDV0 | PathHunter beta-arrestin GPR151 cells, luminescence | activation, % at 11.2 µM | actives 1% (n = 650,000); in the data active means activation above about 4.9%;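 further: 0% = median of compound wells and 100% = cells with positive control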
GPR151 conf act – human GPR151 activation, confirmation screen | shares compounds with GPR151 activ | GPR151 PathHunter beta-arrestin cells, luminescence, 90 min; % of EA-reagent control over plate median | activation, % at 11.2 µM | 6,700 tested, under 10 active | AID 1508609;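 active means mean percent activation across replicates above the confirmation screen cutoff of 4.91%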
GPR119 counter – counter-screen for GPR151 activators: effect on human GPR119; shares compounds with GPR151 activ; GPR119 PathHunter beta-arrestin cells, luminescence, 90 min; 0 = compound-well median, 100 = enzyme-acceptor control; activation, % at 11.2 µM; actives 0.3% (n = 6,700); AID 1508611;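 active means mean percent activation in the counterscreen above 29.09%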;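 further: counterscreen on off-target GPR119 to flag nonselective hits from the GPR151 activator screen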
An asterisk follows results filed as active; nt = no result given. Shown are actives, neighbours in structure and some others; about 3.4% of the full set was active somewhere.

SMILES	FBW7 activator	TEAD-YAP block	MITF inh	GPR151 activ	GPR151 conf act	GPR119 counter
COc1ccc(/C(C)=N/NC(=O)c2ccccc2Br)cc1	0	-10	20	5.7*	0	6
COc1ccc(CNC(=S)NCCOc2ccccc2OC)cc1	0	4	-1	1	nt	nt
O=C(Nc1cccnc1)c1cccs1	0	40*	-2	8.9*	-1	-9
Oc1[nH]c(=S)sc1/C=C1\C=Nc2ccc(Br)cc21	0	-6	-9	6.0*	0	6
CCCn1c(=O)c2ccccc2n2c(SCC(N)=O)nnc12	0	6	12	1	nt	nt
C/C(=N\NC(N)=O)c1c(O)c2ccccc2oc1=O	0	6	-3	7.4*	0	5
CCOC(=O)C1CCCN(C(=O)/C(C)=C\c2ccccc2)C1 (stereo unspecified)	0	-1	2	5.3*	0	-7
O=C(Cn1c(-c2cccnc2)nc2ccccc21)N1CCCCCC1	0	10	-4	5.6*	0	2
CCC(=O)Nc1nonc1-c1nc2ccccc2n1CC(C)C	0	3	-7	2	nt	nt
COc1ccc(CCNC(=O)CN2C(=O)CCSc3ccccc32)cc1OC	0	-3	0	0	nt	nt
Cc1ccccc1Nc1nc(N)nc(COC(=O)c2cc(=O)c3ccccc3o2)n1	0	-10	2	8.0*	-1	-1
CC1CCN(S(=O)(=O)c2ccc(NC(=O)CSc3nc4ccccc4o3)cc2)CC1	0	11	4	16*	2	27
CC(=O)N1CCN(CC(=O)Nc2ccc3c(c2)OC(F)(F)O3)CC1	0	3	5	-1	nt	nt
CCCCCn1c(SCc2ccncc2)nc2cc(C(=O)NCc3cccc(Cl)c3)ccc2c1=O	0	2	5	5.1*	-1	-11
c1cncc(CNc2nc(Nc3ccc(N4CCOCC4)cc3)c3ncn(-c4ccsc4)c3n2)c1	0	20	9	0	nt	nt
Cc1nnc(NC(=O)CN2CCOCC2)s1	0	-6	-8	1	nt	nt
CCC(CO)Nc1ccc2ncc(-c3ccc(OC)cc3)n2n1 (stereo unspecified)	1	16	16	0	nt	nt
CC(=O)Nc1cccc(NC(=O)CSc2ncccc2-c2nc3ccccc3[nH]2)c1	0	8	12	0	nt	nt
CN(C)c1nc2cc(F)ccc2cc1CN(Cc1ccco1)C(=O)c1cn2ccccc2n1	0	2	0	15*	0	7
CCCC(=O)NC(c1ccc(OC)c(OC)c1)c1cc([N+](=O)[O-])c2cccnc2c1O (stereo unspecified)	0	17	45	0	nt	nt
O=C(Nc1ccc2nc[nH]c2c1)c1ccco1	0	-19	-6	1	nt	nt
COc1cc(S(=O)(=O)n2ccnc2)ccc1Br	0	6	10	5.7*	-1	0
COc1ccc(C(=O)NCCC(=O)NCC2CCCO2)cc1OC (stereo unspecified)	0	-8	-4	5.7*	0	9
Cc1ccc(C(=O)Nc2ccc3nc(SCC(=O)NC4CCCCC4)sc3c2)cc1	0	-4	1	-1	nt	nt
COc1ccc(NC(=O)C(=O)NNC(=O)c2cccc(OC)c2)cc1	0	-3	-6	6.1*	0	4
SMILES	FBW7 activator	TEAD-YAP block	MITF inh	GPR151 activ	GPR151 conf act	GPR119 counter
O=C(O)C1CCCCC1C(=O)Nc1nncs1 (stereo unspecified)	0	-2	-8	0	nt	nt
O=C(c1ncoc1-c1cccs1)N1CCN(c2ccccc2F)CC1	0	-21	-3	5.1*	1	2
O=C(Nc1ccc(-c2cn3c4c(nnc3n2)CCCC4)cc1)c1cccnc1	0	-2	-9	0	nt	nt
CC12CCC(C(=O)Nc3ccccc3C(F)(F)F)(C(=O)C1=O)C2(C)C (stereo unspecified)	0	0	-19	6.1*	0	4
CC1CCCN(S(=O)(=O)c2cccs2)C1 (stereo unspecified)	0	2	2	10*	0	8
COc1cc(CN2CCN(C(=O)c3ccco3)CC2)cc(OC)c1OC	0	9	33	1	nt	nt
COCCNC(=O)/C(C#N)=C/c1ccc(-c2cccc(Cl)c2Cl)o1	0	-2	-7	2	nt	nt
O=C(Nc1nc2ccccc2[nH]1)c1ccc([N+](=O)[O-])cc1Cl	0	18	3	-6	nt	nt
CCCCOc1ccc(OCC(=O)N/N=C/c2cccc(OC)c2)cc1	0	1	-5	5.7*	0	-4
CC(C)(C)n1nc2c(c1NC(=O)c1cc(Cl)ccc1Cl)CSC2	0	3	4	-1	nt	nt
Cc1ccc(Cn2c(N(C)Cc3ccccc3)nc3c2c(=O)n(C)c(=O)n3C)cc1	0	-2	-9	0	nt	nt
CC(C)(C)c1ccc(-c2nc(N3CCOCC3)c3ccccc3n2)cc1	0	18	11	0	nt	nt
CCOC(CNC(=O)c1cc(S(=O)(=O)N2CC(C)CC(C)C2)ccc1Sc1ccc(Br)cc1)OCC (stereo unspecified)	0	-5	-6	-1	nt	nt
O=C(COc1ccc(Cl)cc1)Nc1ccc(Br)cc1Br	0	-48	-1	-1	nt	nt
Cc1cc(=O)n(CC(=O)Nc2ccc(F)cc2)c(-n2nc(C)cc2C)n1	1	-1	21	-3	nt	nt
COc1ccc(-c2cn3c(C(=O)N4CCc5ccccc54)csc3n2)cc1	0	5	-8	19*	0	-2
COc1ccccc1/C=C1\SC(=Nc2ccccc2F)NC1=O	0	8	-9	-1	nt	nt
CCc1ccccc1NC(=O)c1c(NC(=O)c2ccco2)sc2c1CCCCC2	0	-3	4	-1	nt	nt
COc1ccc(NC(=O)CN(c2ccc(Cl)c(Cl)c2)S(C)(=O)=O)cc1	0	-9	-1	-1	nt	nt
O=c1[nH]c2cc(Cl)c(Cl)cc2[nH]c1=O	0	-17	22	5.5*	-1	-4
COc1ccc(Cl)cc1NC(=O)CSc1nccn1-c1ccccc1C	0	-2	-1	5.2*	-1	-13
CCN(CC)C(=O)c1sc(NC(=S)NCc2ccco2)c(C(=O)OC)c1C	0	10	4	11*	0	3
COc1cccc(OC)c1C(=O)Nc1ccc(Br)cn1	0	-7	-11	15*	-1	4
COc1cccc(NC(=O)N2CCNCC2)c1	0	-7	2	23*	-1	-14
COC(=O)CNC(c1ccccc1)c1cc(Br)ccc1NC(=O)C(Cc1ccccc1)NC(=O)OCc1ccccc1 (stereo unspecified)	0	-5	12	-1	nt	nt
COc1ccc(C2Nn3c(C)nnc3SC2C(=O)c2ccc(C)cc2)cc1 (stereo unspecified)	0	-3	-11	-2	nt	nt
COC(=O)C(C)n1c(=O)c2c(nc3n(-c4ccc(C)c(C)c4)c(C)c(C)n23)n(C)c1=O (stereo unspecified)	0	-1	4	5.3*	0	4
